# Shown are actives, neighbours in structure and some others; about 19% of the full set was active somewhere.
# DT40 TDP1 no CPT – qHTS for Inhibitors of human tyrosyl-DNA phosphodiesterase 1 (TDP1): qHTS in cells in absence of CPT; DT40 Tdp1-/- hTDP1 cells, no CPT, ATP luminescence, 48 h; Potency, µM (doses to about 46.2 µM), for inactives: at the highest dose activity change, negative = growth inhibition, actives largely listed as inhibitors; 420,000 tested, 15% active; also: nearly all actives have a fitted effect of over 55% in size
#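 Readout: luminescence from CellTiter-Glo after 30 min in the dark at RT. Cells: DT40 Tdp1-/- with stable hTDP1, 400/well. Exposure: compounds alone, ≥48 hr, 37 °C.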
# KB-V1 MDR tox – qHTS assay for MDR1-selective chemotherapeutics: Primary screen using the drug-selected MDR subline cells KB-V1; Potency, µM (top dose mostly 46.1 µM), usual class: cytotoxic; KB-V1 MDR cells viability, CellTiter-Glo, 72 h; 400,000 tested, 3.4% active; also: nearly all actives have a fitted effect of over 60% in size
#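 Compound-treated KB-V1 multidrug-resistant cells, 72 h, 37 degrees C; viability by CellTiter-Glo. Fitted qHTS curves give the values.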
# HT1080NT lethal – qHTS for induction of synthetic lethality in tumor cells producing 2HG: qHTS for the HT-1080-NT fibrosarcoma cell line; HT-1080-NT fibrosarcoma viability, CellTiter-Glo ATP luminescence, 48 h; Potency, µM (doses to about 46.1 µM), without a hit: at the top dose activity, negative = less viability, most hits filed as cytotoxic; 360,000 tested, 1.6% active;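 also: NT is the 2HG producing partner of a matched IDH1 knockdown line; 0% = DMSO-treated cells and -100% = media-only wells without cells; nearly all actives have a fitted effect of over 55% in size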
#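 Read-out is CellTiter-Glo luminescence after 10 minutes at room temperature, following 48 hours' compound treatment of HT-1080-NT cells (750 cells/well, RPMI, 5% FBS, 37 degrees C).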
# HT1080 IDH1KD tx – qHTS for induction of synthetic lethality in tumor cells producing 2HG: qHTS for the HT-1080-IDH1KD cell line; HT-1080 IDH1 knockdown viability, ATP luminescence, 48 h; Potency, µM (series often up to 46.1 µM), inactives show at the highest dose activity, negative = toxicity, hits mostly cytotoxic; 360,000 tested, 2% active; AID 686971, 2013;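 also: 0% = DMSO wells and -100% = cell-free medium wells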
#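 In this qHTS, HT-1080 cells depleted of IDH1 are exposed for 48 h at 37 °C to compound titrations. Toxicity is scored from CellTiter-Glo luminescence, with DMSO as full viability and medium alone as none.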
# TDP1 cell CPT – qHTS for Inhibitors of human tyrosyl-DNA phosphodiesterase 1 (TDP1): qHTS in cells in presence of CPT. chicken DT40 Tdp1-/-;hTDP1 cells + 20 nM CPT, ATP luminescence, 48 h. Potency, µM (titrated, usually from 46.2 µM), without a hit: top-dose activity change, negative = growth inhibition, hits mostly inhibitors. 420,000 tested, 12% active; also: nearly all actives have a fitted effect of over 55% in size
#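 Chicken DT40 Tdp1-/- cells complemented with human TDP1, 400 cells/well, exposed to compounds plus 20 nM camptothecin for at least 48 h at 37 C; viability read as ATP content by CellTiter-Glo luminescence.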
# KB-3-1 tox – qHTS assay for MDR1-selective chemotherapeutics: Primary screen using the parental adenocarcinoma cell KB-3-1 | KB-3-1 viability, CellTiter-Glo ATP luminescence, 72 h | Potency, µM (top dose mostly 46.1 µM), hits mostly cytotoxic | 400,000 tested, 1.4% active | AID 1347075, 2019; also: nearly all actives have a fitted effect of over 60% in size
#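 72 h, 37 °C compound treatment of KB-3-1 parental cells; CellTiter-Glo added, 10 min, luminescence read. Data corrected against DMSO-only plates and normalized before curve fitting.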
# * = called active by the depositor; i = inactive; ? = inconclusive; · = no result given. Calls follow the shape of the dose curve; as a rule, active = well fitted curve in the direction sought with a large enough effect; inconclusive = small, poorly fitted or top-dose-only effect, or another doubt; inactive = no such curve, though single readings can be large; an effect the other way counts as inactive or inconclusive. Unless noted, % is scaled to controls: 0 for no effect and ±100 for the full control effect; potency is read from the fitted curve at half-maximal effect.
SMILES,DT40 TDP1 no CPT,KB-V1 MDR tox,HT1080NT lethal,HT1080 IDH1KD tx,TDP1 cell CPT,KB-3-1 tox
COc1cccc(-c2cnc3c(NC=O)cc(-c4ccncc4)cn23)c1,4.6µM*,?,-19%,-19%,18µM*,i
S=C(NCCc1ccccc1)NCc1cccc(Cl)c1,3%,i,-27%,-15%,1%,i
CCCn1c(C2CCCN2c2nc(C)cs2)nc2cc(Cl)c(Cl)cc21 (stereo not drawn),?,i,-2%,-1%,?,i
COc1cc(OC)c(OC)cc1/C=C/C(=O)c1ccc(NS(=O)(=O)c2ccc(C)cc2)cc1,?,15µM*,-21%,-20%,?,i
CCOC(=O)c1c(C)n(C)c2ccc(O)c(CN(C)C)c12,18µM*,i,-17%,-14%,21µM*,?
COc1ccc(C2C(C(=O)c3ccccc3)N3c4ccccc4C=CC3C2[N+](=O)[O-])cc1 (stereo not drawn),10µM*,i,?,?,7.3µM*,i
Cc1ccc(C)c(NC(=O)CCCn2nc(C)c3sc4ccccc4c3c2=O)c1,-25%,?,·,·,-17%,i
CC(=O)Nc1ccc(C=C(C#N)c2ccc(C)cc2)cc1,?,i,-1%,1%,8%,i
Cc1cc(N2CCC(C)CC2)nc2ccc(NC(=O)Cc3ccccc3Br)cc12,13µM*,i,·,·,21µM*,i
CCCCc1cc(O)c(CCCC)c(O)c1,13µM*,?,?,?,21µM*,?
OC(c1ccccc1)(c1nc(-c2ccc(F)c(Cl)c2)cs1)C(F)(F)F (stereo not drawn),16µM*,i,?,18µM*,?,i
O=C(O)c1cn(Cc2ccccc2)c2ccc(Cl)cc2c1=O,?,i,4%,-7%,?,i
CCN(CC)S(=O)(=O)c1ccc2c(c1)c(=O)c(C(=O)N(C)Cc1ccccc1)cn2C,-12%,i,·,·,4%,i
CCn1c(SCC(=O)NCCc2ccccc2)nnc1-c1cccs1,-8%,21µM*,-4%,5%,-16%,i
O=C(OCCO)c1ccccc1O,5%,·,·,·,14%,·
O=c1oc2ccccc2cc1-c1csc(Cc2nc(-c3ccc(Br)cc3)cs2)n1,16µM*,?,14%,3%,?,?
CCN(CC)S(=O)(=O)c1ccc(C)c(NC(=O)CSc2ncc(C(F)(F)F)cc2Cl)c1,23µM*,i,0%,-17%,?,i
O=C(NCC(c1ccc2c(c1)OCO2)N1CCOCC1)c1ccccc1F (stereo not drawn),-29%,i,·,·,?,i
O=C(O)/C(=C/c1ccc(Cl)c([N+](=O)[O-])c1)c1ccc(S(=O)(=O)N2CCCCC2)s1,-17%,i,-17%,-2%,11%,i
CCNC(=S)Nc1ccc(Oc2ccccc2)cc1,18µM*,i,-10%,-11%,?,i
Cc1cc2c(n1-c1ccc(C(=O)NCCc3ccc(Cl)cc3)cc1)CCC(C)C2 (stereo not drawn),23µM*,i,·,·,26µM*,i
O=C1c2ccccc2S(=O)(=O)c2cc(C(=O)N3CCN(c4ccc(Cl)cn4)CC3)ccc21,-11%,i,-1%,2%,3%,i
CCc1cccc(C)c1NC(=O)CN1CCN(Cc2ccccc2Cl)S1(=O)=O,26µM*,?,·,·,?,i
COCCCn1c(SC(C)C(=O)Nc2c(C)n(C)n(-c3ccccc3)c2=O)n[nH]c1=O (stereo not drawn),13%,?,6%,1%,10%,i

# From PubChem BioAssay
